Structures are written as SMILES. A number with no mark means an inactive call. The source made the active and inactive calls. Calls follow the shape of the full dose curve.
% is scaled to controls: 0 for no effect and ±100 for the full control effect.

This assay can be described thus: G protein-coupled receptor (GPCR) small molecule agonists, calcium flux assay: HEK293 wild type cell line counter screen (AID 1920065). As to conditions: HEK293 WT calcium flux, fluorescence, agonist mode; series mostly up to 57.6 µM; activation: at the top concentration. From the text:
U.S. Tox21 Program National Center for Advancing Translational Sciences [NCATS] Division of Preclinical Innovation [DPI] U.S. Environmental Protection Agency [EPA] National Institutes of Environmental Health Sciences [NIEHS] National Toxicology Program [NTP] U.S. Food and Drug Administration [FDA] Assay overview: The increased intracellular calcium release that occurred upon G protein-coupled receptor (GPCR) activation led to the frequent use of calcium flux assays to detect GPCR activation. For the purpose of studying and screening compounds that may activate GPCR, receptor-overexpressing models were typically generated using Hek293 wild-type (WT) cells. In order to eliminate the compounds that may have induced calcium release for non-specific activation, a counter-assay utilizing calcium flux on Hek293 WT cells was performed. The data were formulated in order to serve as a control for any calcium flux detection utilizing Hek293 cells with either GPCR overexpression or gene modification. The procurement of Hek293 WT cells from ATCC. Fluorescence intensity can be utilized to determine the activation of the compound in a calcium flux assay. As a counter control, this cell line was utilized to screen the Tox21 10K compound library.
Assay Protocol Summary: Hek293 cells were dispensed at 1500cells/4uL/well in 1536-well black wall/clear bottom plates using a multidrop dispenser. After the assay plates were incubated at a 37 C/5% CO2 incubator for 18 hours, 4 uL of Calcium Dye Solution was added to each well. The plates were incubated at 37 C for 1 hour. For agonist mode, 23 nL of compounds dissolved in DMSO, positive control (ATP) or DMSO only was transferred to the assay plate by a pin tool station. The fluorescence intensity in the plates was measured using FDSS 7000EX kinetic plate reader with a filter set of Ex/Em=480/540 for 3 min at 1 sec intervals. Each test compound was measured at 15 concentrations and in triplicates.
Consider `Oc1cccc2ccccc12`, for which the Potency entry was “inactive”.

With `CC(C)c1ccccc1O`, the “activation” value is -0.339%. Still for that read-out and setting: the result for `CCCCCC1CCCC(=O)O1` (stereo not given) reads 0.543%. For `CCOC(=O)n1ccn(C)c1=S`, the Potency entry was “inactive”. Take `O=C(O)/C=C/c1ccccc1`: the “activation” value was 1.22%. Regarding `CCN(CC)c1ccc(C(=O)c2ccccc2C(=O)O)c(O)c1`, the Potency entry is “inactive”. Take `CCOC(=O)c1ccc(N)cc1`: the Potency entry was “inactive”. In the case of `OCc1c2ccccc2cc2ccccc12`, the “activation” value is -0.981%.

With `CCNc1cc(O)ccc1C`, the “activation” value is 0.845%. Still for that read-out and setting: the result for `CC(=O)c1sc(C)nc1C` reads 0.79%.

`O=c1cc(CO)occ1O`: the “activation” value was 0.298% [at 26.5 µM].

Take `CCCC(C)C(O)CC` (stereo not given): the “activation” value was -1.2%. In the case of `O=C1C(c2[nH]c3ccc(S(=O)(=O)O)cc3c2O)=Nc2ccc(S(=O)(=O)O)cc21`, the “activation” value is 0.787%. Regarding `CCCCCOC(C)=O`, the Potency result was “inactive”. Same read-out and setting: the result for `CCCCCCCCCCCCOCC1CO1` (stereo not given) reads “inactive”; that for `Cc1cccnc1`, “inactive”. Take `CCCCCCCCOC(=O)CCCCCCCCC(=O)OCCCCCCCC`: the “activation” value is -0.0316%. As for `CCCCCCCC(=O)OCCCCCC`, the “activation” value is 0.335%. In the case of `CCCCCCCCCCCCCCCC(=O)OC`, the activation is 0.455% [at 11.8 µM]. Still for that read-out and setting: the result for `CCOCCOC(=O)/C=C/c1ccc(OC)cc1` reads -0.595% [at 26.5 µM]. As to `COc1cc(C(=O)N2CCOCC2)cc(OC)c1OC`, the “activation” value was -1.13% [at 26.5 µM].

With `C=C(c1ccc(C(=O)O)cc1)c1cc2c(cc1C)C(C)(C)CCC2(C)C`, the Potency result is “inactive”. Turning to `Nc1c(Br)cc([N+](=O)[O-])cc1Br`, the “activation” value was -1.08%.

For the compound `CC(=O)Nc1ccc(C)cc1`, the “activation” value is 0.303%.

On to `CN(C)CCCNCCCN`, for which the “activation” value is 0%. Turning to `CC(=O)CC(=O)Nc1ccccc1C`, the Potency entry was “inactive”. On to `C=C[Si](OC(=C)C)(OC(=C)C)OC(=C)C`, for which the “activation” value is -0.44%. `CN1CCc2cccc3c2[C@H]1Cc1ccc(O)c(O)c1-3`: the Potency result was “inactive”. As to `O=C(O)[C@@H]1[C@H]2C[C@H]3c4[nH]c5ccccc5c4CCN3C[C@@H]2CC[C@@H]1O`, the “activation” value was 4.68% [at 26.5 µM]. On the same count and under the same terms, the result for `Nc1cc(S(=O)(=O)O)ccc1S(=O)(=O)O` reads 0.0054%. For the compound `CCCCC(CC)COC(=O)CCCCCCCC(=O)OCC(CC)CCCC` (stereo not given), the Potency entry is “inactive”. With `CCCC(=O)C(C)=O`, the “activation” value was 0.477%. On the same count and under the same terms, the result for `O=S(=O)(O)CO` reads 0.207%; that for `CCN(CCO)c1cccc(C)c1`, -1.8%. Take `O=C1c2ccccc2CCc2ccccc21`: the Potency result is “inactive”. For `O=C(CCS)OCC(COC(=O)CCS)(COC(=O)CCS)COC(=O)CCS`, the “activation” value is 0.339%. Take `COc1ccc(Br)c(C)c1`: the “activation” value was -0.543%. As for `CC(C(=O)O)c1cccc(C(=O)c2ccccc2)c1` (stereo not given), the Potency result is “inactive”. As for `CCCCCCCCCCCC(=O)OCC(C)OC(=O)CCCCC(=O)O` (stereo not given), the “activation” value was 0.59% [at 26.5 µM]. Still for that read-out and setting: the result for `C=CCS(=O)(=O)O` reads 0.707%.

For the origin of these results see PubChem BioAssay (Tox21).
